Active and inactive are the calls of the source.
Assays:
[1] = optical density shifts of acrAB sulA E. coli – strain DRC41, OD650, 48 h, E. coli filamentation inducer project, primary screen (AID 1152); conditions: higher = more signal, called active from +8 up or from −8 down;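 further: E. coli MC1000 strain DRC41 lacking acrAB efflux pump and sulA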
[2] = probe aLefty1 binding on compound microarray – biochemical, small-molecule microarray, 635/667 nm fluorescence, primary screen (AID 1153); conditions: higher = more signal;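 further: score merges spot fluorescence with signal-to-noise ratio from the scanned slide images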
[3] = plasmodial surface anion channel blockers, osmotic lysis – cell-based, P. falciparum Indochina, OD700, 1 h, primary screen (AID 1154); conditions: P. falciparum Indochina infected RBC osmotic lysis, higher = more signal, called active from +8 up or from −8 down
[4] = plasmodial surface anion channel blockers, osmotic lysis – cell-based, P. falciparum Indochina, OD700, 2 h, primary screen (AID 1155);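 further: lysis reports solute entry through the parasite surface anion channel PSAC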; conditions: P. falciparum Indochina infected erythrocytes, higher = more signal, called active from +8 up or from −8 down
[5] = changes in parasitized red cell lysis, either direction – P. falciparum Indochina, OD700, 3 h, PSAC antagonist project, primary screen (AID 1156); conditions: P. falciparum-infected erythrocytes, osmotic lysis, higher = more signal, called active from +8 up or from −8 down
[6] = plasmodial surface anion channel blockers, osmotic lysis – cell-based, P. falciparum Indochina, OD700, 18 h, primary screen (AID 1157); conditions: P. falciparum Indochina infected erythrocytes, osmotic lysis OD700, 18 h; higher = more signal, called active from +8 up or from −8 down
[7] = S6 kinase pathway phospho-S6 level changes – cell-based, A549, cytoblot, luminescence, serum-stimulated, primary screen (AID 1158); conditions: 5 h, higher = more signal;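 further: serum-stimulated A549 lung adenocarcinoma cells; signal is phosphorylated S6 detected by cytoblot immunostaining with HRP secondary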
[8] = target: NADPH oxidase 2 (Homo sapiens) (UniProt P04839); experiment: compounds shifting NOX2 Amplex Red fluorescence – cell-based, HEK293-NOX2, PMA-stimulated, NOX inhibitor project, primary screen (AID 1159); conditions: 45 min, higher = more signal, called active from +8 up or from −8 down; further: test concentration not given here
NADPH oxidase 2 (Homo sapiens), sequence (P04839 whole entry, looked up): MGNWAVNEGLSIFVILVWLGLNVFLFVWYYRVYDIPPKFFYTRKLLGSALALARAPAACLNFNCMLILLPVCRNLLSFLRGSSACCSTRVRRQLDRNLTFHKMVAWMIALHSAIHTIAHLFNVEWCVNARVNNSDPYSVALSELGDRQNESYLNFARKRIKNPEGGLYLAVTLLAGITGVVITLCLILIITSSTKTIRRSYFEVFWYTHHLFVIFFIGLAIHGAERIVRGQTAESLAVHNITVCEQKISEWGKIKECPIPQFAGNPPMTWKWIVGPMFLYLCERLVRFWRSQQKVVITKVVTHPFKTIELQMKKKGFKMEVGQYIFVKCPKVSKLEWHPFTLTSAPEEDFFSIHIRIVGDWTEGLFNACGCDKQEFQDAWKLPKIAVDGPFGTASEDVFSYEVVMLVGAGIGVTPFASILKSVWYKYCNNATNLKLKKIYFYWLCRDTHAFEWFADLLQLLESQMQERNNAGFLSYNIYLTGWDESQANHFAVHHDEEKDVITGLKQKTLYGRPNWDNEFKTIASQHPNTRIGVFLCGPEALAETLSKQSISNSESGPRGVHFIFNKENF

[9] = target: NADPH oxidase 4 (Homo sapiens) (UniProt Q9NPH5); experiment: compounds shifting NOX4 Amplex Red fluorescence – cell-based, HEK293-NOX4, tetracycline-induced, NOX inhibitor project, primary screen (AID 1160); conditions: HEK293-NOX4, Amplex Red H2O2 fluorescence, 45 min; higher = more signal, called active from +8 up or from −8 down
NADPH oxidase 4 (Homo sapiens), sequence (Q9NPH5 whole entry, looked up): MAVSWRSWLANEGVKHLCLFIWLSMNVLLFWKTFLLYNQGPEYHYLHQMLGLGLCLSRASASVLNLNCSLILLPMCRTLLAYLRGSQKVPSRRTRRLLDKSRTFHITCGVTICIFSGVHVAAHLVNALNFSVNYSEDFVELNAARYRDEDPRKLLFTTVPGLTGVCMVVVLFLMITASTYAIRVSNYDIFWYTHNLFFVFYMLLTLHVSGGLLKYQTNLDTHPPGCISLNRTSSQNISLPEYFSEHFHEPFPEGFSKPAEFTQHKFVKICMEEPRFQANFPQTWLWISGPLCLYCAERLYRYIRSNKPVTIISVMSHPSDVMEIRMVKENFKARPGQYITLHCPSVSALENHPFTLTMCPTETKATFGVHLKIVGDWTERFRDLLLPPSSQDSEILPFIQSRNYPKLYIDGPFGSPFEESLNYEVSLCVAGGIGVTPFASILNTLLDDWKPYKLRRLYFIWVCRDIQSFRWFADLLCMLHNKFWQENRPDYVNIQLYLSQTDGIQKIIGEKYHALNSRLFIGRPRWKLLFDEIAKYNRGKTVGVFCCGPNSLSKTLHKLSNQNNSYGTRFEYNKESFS

[10] = target: NADPH oxidase 5 (Homo sapiens) (UniProt Q96PH1); experiment: compounds shifting NOX5 Amplex Red fluorescence – cell-based, HEK293-NOX5, NOX inhibitor project, primary screen (AID 1161); conditions: HEK293-NOX5, ionomycin, 45 min, higher = more signal
NADPH oxidase 5 (Homo sapiens), sequence (Q96PH1 whole entry, looked up): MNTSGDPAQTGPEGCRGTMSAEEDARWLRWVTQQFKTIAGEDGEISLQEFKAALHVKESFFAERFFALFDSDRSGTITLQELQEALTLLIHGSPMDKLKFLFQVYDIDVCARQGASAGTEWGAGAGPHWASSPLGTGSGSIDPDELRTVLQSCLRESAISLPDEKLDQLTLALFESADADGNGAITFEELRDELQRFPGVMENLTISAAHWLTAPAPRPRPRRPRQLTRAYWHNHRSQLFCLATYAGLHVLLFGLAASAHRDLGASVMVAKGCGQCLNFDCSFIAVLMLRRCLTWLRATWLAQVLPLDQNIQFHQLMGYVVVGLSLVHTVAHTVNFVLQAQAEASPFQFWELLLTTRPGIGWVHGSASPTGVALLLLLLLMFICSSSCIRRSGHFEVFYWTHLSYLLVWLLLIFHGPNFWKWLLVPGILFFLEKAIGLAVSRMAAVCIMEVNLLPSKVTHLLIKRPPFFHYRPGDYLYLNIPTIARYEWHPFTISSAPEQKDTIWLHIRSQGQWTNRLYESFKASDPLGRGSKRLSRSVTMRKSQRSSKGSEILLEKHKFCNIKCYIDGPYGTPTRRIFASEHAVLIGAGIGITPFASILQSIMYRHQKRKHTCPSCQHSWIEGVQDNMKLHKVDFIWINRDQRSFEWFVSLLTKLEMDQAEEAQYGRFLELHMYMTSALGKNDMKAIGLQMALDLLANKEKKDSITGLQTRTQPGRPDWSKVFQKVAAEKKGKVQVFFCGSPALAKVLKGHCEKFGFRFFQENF

| Structure (SMILES) | z-score [1] | composite z-score [2] | z-score [3] | z-score [4] | z-score [5] | z-score [6] | z-score [7] | z-score [8] | z-score [9] | z-score [10] |
| --- | --- | --- | --- | --- | --- | --- | --- | --- | --- | --- |
| COC(=O)CC=C[C@@H](C)[C@@H](C=NO[C@@H](C)c1cn([C@H](CO)Cc2ccccc2)nn1)OC | -0.64 (inactive) | -0.275 | -0.762 (inactive) | -1.66 (inactive) | -0.726 (inactive) | -1.8 (inactive) | 1.32 | -0.374 (inactive) | 0.173 (inactive) | 0.874 |
| CO[C@H]1COC(=O)[C@@H](C)COC(=O)[C@@H](OCc2ccccc2)C=C[C@@H]1C | -0.303 (inactive) | -0.235 | -0.347 (inactive) | 0.32 (inactive) | 0.328 (inactive) | -0.0659 (inactive) | -0.286 | 0.237 (inactive) | 0.566 (inactive) | -0.609 |
| CCOC(=O)[C@H](Cc1ccccc1)NC(=O)CCC1CC(OC(=O)NCCc2ccc(F)cc2)CC2(CCCC(COC(=O)NCCc3ccc(Cl)cc3)O2)O1 (stereo not given in full) | 0.0991 (inactive) | -0.0244 | 1.13 (inactive) | -0.525 (inactive) | 0.056 (inactive) | 0.126 (inactive) | 0.406 | 0.526 (inactive) | 0.311 (inactive) | 1.13 |
| CO[C@H]1COC(=O)CC=C[C@@H](C)[C@H](NS(=O)(=O)c2ccc(C)cc2)COC(=O)CCC[C@@H]1C | -0.643 (inactive) | -0.062 | -0.669 (inactive) | -1.56 (inactive) | -0.883 (inactive) | -1.62 (inactive) | -0.56 | -0.255 (inactive) | 0.987 (inactive) | 0.428 |
| CCOC(=O)[C@H](CC(C)C)NC(=O)CCC1CC(OC(=O)NCc2cccc3ccccc23)CC2(CCCC(COC(=O)NCCCN3CCCC3=O)O2)O1 (stereo not given in full) | 0.261 (inactive) | -0.177 | 0.51 (inactive) | 0.936 (inactive) | 0.662 (inactive) | 0.295 (inactive) | 0.285 | 1.51 (inactive) | 0.133 (inactive) | -0.877 |
| CCOC(=O)C1=NO[C@@]2(C=C(Br)C3(OCCCO3)[C@H]3O[C@H]32)C1 | 0.721 (inactive) | 0.026 | 0.123 (inactive) | 0.105 (inactive) | 0.157 (inactive) | -0.218 (inactive) | -0.235 | 0.925 (inactive) | -0.373 (inactive) | 0.43 |
| CSCC[C@@H]1NC(=O)CC=C[C@@H](C)COC(=O)[C@@H](C)COC1=O | -0.136 (inactive) | -0.283 | -0.434 (inactive) | 0.28 (inactive) | 0.742 (inactive) | 0.0841 (inactive) | -0.0649 | -1.13 (inactive) | 0.279 (inactive) | 0.238 |
| CCOC(=O)[C@H](CC(C)C)NC(=O)CCC1CC(OC(=O)NCc2cccc3ccccc23)CC2(CCCC(COC(=O)NCCc3ccc(Cl)cc3)O2)O1 (stereo not given in full) | 0.692 (inactive) | -0.14 | 3.31 (inactive) | 0.0962 (inactive) | -0.837 (inactive) | -0.466 (inactive) | 0.367 | 0.274 (inactive) | 0.623 (inactive) | 1.24 |
| C[C@H]1COC(=O)[C@@H]2CCCN2C(=O)[C@@H](C)COC(=O)[C@H](Cc2ccccc2)NC1=O | -0.0891 (inactive) | -0.394 | 0.115 (inactive) | -0.29 (inactive) | 0.968 (inactive) | 0.22 (inactive) | 0.413 | -0.45 (inactive) | -0.114 (inactive) | -0.272 |
| CC(CCN1CCc2nc(-c3ccccc3)c(-c3ccccc3)cc2C1)=NOC[C@@H](O)[C@H]1O[C@@H]2OC(C)(C)O[C@@H]2[C@H]1O | 0.784 (inactive) | -0.0099 | 1.47 (inactive) | 0.239 (inactive) | 0.318 (inactive) | 0.244 (inactive) | -0.0979 | -5.63 (inactive) | -1.69 (inactive) | -4.61 |
| CCOC(=O)[C@H](Cc1ccccc1)NC(=O)CCC1CC(OC(=O)NCc2ccc3c(c2)OCO3)CC2(CCCC(COC(=O)NCCC(C)C)O2)O1 (stereo not given in full) | 0.241 (inactive) | -0.0162 | 25.3 (active) | 11.5 (active) | 1.26 (inactive) | 1.5 (inactive) | 0.274 | 1.3 (inactive) | 0.25 (inactive) | 0.277 |
| CCOC(=O)NN=C1C[C@@H](O)[C@@H](O)[C@@H]2[C@@H]3C(=O)N(c4cccc(Oc5ccccc5)c4)C(=O)[C@@H]3CC[C@H]12 | 0.0433 (inactive) | -0.0958 | 1.6 (inactive) | -1.04 (inactive) | 0.0278 (inactive) | -1.58 (inactive) | 0.742 | -0.515 (inactive) | 0.209 (inactive) | -1.33 |
| CO[C@H]1COC(=O)[C@@H]2CCCN2C(=O)CC=C[C@@H](C)[C@H](OC)COC(=O)[C@@H](OCc2ccccc2)C=C[C@@H]1C | -0.33 (inactive) | -0.147 | 0.946 (inactive) | -0.82 (inactive) | -0.0897 (inactive) | -1.41 (inactive) | 0.917 | 0.291 (inactive) | 0.275 (inactive) | 0.245 |

Reference: PubChem BioAssay
